# Source: ChEMBL document CHEMBL3988442, “University of Dundee, Small-Polar-MMV Screening Library” (2021)
# For some of these results: Results with a measured potency or affinity are listed apart.
# Columns and labels:
# Design in all cases: scale not given: direction of the effect not stated beside the values
# [1] = target: Protein translocase subunit SecA (Escherichia coli (strain K12)) (UniProt P10408); assay: Assay to Identify E. coli SecA ATPase Inhibitors; assay type: functional; settings: 30 µM
# [2] = target: T1, Ubiquitin-activating enzyme e1, putative (Leishmania donovani (strain BPK282A1)) (UniProt E9BSI1); assay: Leishmania donovani Ubiquitin Activating Enzyme (LdE1); assay type: functional; settings: 30 µM
# T1 sequence (whole entry): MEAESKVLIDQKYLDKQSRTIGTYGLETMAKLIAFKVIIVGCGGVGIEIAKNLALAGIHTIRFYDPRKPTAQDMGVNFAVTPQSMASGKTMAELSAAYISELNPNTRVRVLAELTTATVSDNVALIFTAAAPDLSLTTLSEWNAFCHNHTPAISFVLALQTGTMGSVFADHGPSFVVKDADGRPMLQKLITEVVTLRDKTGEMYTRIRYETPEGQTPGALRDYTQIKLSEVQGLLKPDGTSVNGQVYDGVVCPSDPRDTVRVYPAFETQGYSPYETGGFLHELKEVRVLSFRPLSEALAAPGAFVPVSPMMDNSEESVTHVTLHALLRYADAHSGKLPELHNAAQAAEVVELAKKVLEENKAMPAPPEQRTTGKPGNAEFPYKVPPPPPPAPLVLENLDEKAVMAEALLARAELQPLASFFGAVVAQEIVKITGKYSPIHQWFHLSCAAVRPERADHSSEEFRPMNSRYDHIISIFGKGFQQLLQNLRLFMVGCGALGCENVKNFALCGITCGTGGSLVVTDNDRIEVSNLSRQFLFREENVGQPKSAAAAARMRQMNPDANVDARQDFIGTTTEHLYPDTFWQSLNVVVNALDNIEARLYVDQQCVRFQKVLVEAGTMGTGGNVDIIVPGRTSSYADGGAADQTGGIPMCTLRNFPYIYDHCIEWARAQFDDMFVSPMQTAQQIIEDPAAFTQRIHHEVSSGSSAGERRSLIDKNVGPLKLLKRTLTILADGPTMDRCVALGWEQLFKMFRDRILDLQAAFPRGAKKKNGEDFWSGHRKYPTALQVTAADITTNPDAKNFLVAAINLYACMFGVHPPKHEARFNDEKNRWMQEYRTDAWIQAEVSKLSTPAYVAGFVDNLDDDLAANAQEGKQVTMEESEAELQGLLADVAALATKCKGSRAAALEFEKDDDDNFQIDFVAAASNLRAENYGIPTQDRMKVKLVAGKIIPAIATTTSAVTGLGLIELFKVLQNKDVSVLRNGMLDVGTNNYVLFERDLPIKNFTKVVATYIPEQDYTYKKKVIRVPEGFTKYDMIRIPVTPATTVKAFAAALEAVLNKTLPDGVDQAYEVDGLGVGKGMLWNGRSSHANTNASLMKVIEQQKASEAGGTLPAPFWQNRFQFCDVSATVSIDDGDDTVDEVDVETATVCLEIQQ
# [3] = target: Sialic acid-binding Ig-like lectin 9 (Homo sapiens) (UniProt Q9Y336); assay: Hs-Siglec9 ALPHAscreen SOP 20170721; settings: 10 µM
# Trypanosoma cruzi = assay: Trypanosoma cruzi phosphomannomutase and mannose-1-phosphate guanylyltransferase assay; assay type: functional; settings: 10 µM
# [4] = target: T2, Arginase-2, mitochondrial (Homo sapiens) (UniProt P78540); assay: in vitro enzyme assay to detect the production of urea directly proportional to the activity of Arginase II; assay type: functional; settings: 33.3 µM; note: in the data most compounds retested in dose-response had high values
# T2 sequence (whole entry): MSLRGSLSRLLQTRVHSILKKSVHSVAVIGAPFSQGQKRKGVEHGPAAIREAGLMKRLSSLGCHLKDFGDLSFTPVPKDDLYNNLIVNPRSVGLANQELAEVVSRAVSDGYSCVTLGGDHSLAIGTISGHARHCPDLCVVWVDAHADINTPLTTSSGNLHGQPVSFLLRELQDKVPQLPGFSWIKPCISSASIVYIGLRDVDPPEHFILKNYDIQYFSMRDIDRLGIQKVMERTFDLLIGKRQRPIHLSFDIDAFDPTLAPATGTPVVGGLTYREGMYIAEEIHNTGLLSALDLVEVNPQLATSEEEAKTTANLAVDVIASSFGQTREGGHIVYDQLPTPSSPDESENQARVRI
# [5] = target: T3, Proteasome subunit beta (Trypanosoma cruzi) (UniProt O96673); assay: Trypanosoma cruzi proteasome chymotrypsin-like activity (TcProtChymo) assay.; note: in the data most compounds retested in dose-response had high values; assay type: functional; settings: 9.37 µM
# T3 sequence (whole entry): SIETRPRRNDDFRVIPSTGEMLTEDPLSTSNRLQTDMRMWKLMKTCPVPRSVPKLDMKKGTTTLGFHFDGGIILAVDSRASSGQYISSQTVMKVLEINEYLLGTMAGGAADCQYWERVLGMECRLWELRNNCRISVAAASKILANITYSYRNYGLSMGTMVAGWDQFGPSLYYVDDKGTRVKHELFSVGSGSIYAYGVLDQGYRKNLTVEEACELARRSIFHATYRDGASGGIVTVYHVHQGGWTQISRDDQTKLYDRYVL
# Homo sapiens = species: Homo sapiens; assay: To identify inhibition of the IFN signalling (Jak-Stat) pathway via expression of an eGFP reporter gene under the control of an IFN-stimulated response element (ISRE) containing MxA promoter.; assay type: functional; settings: 30 µM
# [6] = target: T4, Tyrosyl-tRNA synthetase, putative (Trypanosoma cruzi (strain CL Brener)) (UniProt Q4DSP6); assay: Trypanosoma cruzi tyrosyl tRNA synthetase (TcYRS) _High Tyrosine SOP; assay type: functional; settings: 30 µM; note: in the data most compounds retested in dose-response had high values
# T4 sequence (whole entry): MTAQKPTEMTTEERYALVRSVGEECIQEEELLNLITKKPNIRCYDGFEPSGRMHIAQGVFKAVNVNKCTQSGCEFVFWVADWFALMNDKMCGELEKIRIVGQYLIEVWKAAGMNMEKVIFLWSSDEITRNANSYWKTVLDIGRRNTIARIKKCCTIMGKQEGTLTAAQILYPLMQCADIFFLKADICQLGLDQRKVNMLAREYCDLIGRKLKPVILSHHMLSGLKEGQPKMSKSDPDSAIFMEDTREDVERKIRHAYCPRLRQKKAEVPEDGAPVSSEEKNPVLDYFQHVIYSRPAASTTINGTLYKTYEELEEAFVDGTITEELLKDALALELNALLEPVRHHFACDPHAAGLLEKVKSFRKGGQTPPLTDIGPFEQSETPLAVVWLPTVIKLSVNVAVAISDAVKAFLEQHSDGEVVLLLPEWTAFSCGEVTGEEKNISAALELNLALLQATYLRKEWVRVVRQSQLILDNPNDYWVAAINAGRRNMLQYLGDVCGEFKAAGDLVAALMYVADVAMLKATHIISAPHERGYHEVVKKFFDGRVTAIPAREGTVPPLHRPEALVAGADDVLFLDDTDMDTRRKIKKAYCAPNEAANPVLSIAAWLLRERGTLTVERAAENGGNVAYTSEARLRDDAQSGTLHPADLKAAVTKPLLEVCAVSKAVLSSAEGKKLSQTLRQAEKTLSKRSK
# [7] = target: T4, Tyrosyl-tRNA synthetase, putative (Trypanosoma cruzi (strain CL Brener)); assay: Trypanosoma cruzi tyrosyl tRNA synthetase (TcYRS) SOP; assay type: functional; settings: 30 µM
# [8] = target: Chromo domain-containing protein 1 (Saccharomyces cerevisiae (strain ATCC 204508 / S288c) (Baker's yeast)) (UniProt P32657); assay: ScCHD-1 Enzyme Inhibition Assay; assay type: functional; settings: 30 µM; note: in the data most compounds retested in dose-response had high values
# Sequence of Chromo domain-containing protein 1 (Saccharomyces cerevisiae (strain ATCC 204508 / S288c) (Baker's yeast)) (P32657 whole entry, the tested form may be a part): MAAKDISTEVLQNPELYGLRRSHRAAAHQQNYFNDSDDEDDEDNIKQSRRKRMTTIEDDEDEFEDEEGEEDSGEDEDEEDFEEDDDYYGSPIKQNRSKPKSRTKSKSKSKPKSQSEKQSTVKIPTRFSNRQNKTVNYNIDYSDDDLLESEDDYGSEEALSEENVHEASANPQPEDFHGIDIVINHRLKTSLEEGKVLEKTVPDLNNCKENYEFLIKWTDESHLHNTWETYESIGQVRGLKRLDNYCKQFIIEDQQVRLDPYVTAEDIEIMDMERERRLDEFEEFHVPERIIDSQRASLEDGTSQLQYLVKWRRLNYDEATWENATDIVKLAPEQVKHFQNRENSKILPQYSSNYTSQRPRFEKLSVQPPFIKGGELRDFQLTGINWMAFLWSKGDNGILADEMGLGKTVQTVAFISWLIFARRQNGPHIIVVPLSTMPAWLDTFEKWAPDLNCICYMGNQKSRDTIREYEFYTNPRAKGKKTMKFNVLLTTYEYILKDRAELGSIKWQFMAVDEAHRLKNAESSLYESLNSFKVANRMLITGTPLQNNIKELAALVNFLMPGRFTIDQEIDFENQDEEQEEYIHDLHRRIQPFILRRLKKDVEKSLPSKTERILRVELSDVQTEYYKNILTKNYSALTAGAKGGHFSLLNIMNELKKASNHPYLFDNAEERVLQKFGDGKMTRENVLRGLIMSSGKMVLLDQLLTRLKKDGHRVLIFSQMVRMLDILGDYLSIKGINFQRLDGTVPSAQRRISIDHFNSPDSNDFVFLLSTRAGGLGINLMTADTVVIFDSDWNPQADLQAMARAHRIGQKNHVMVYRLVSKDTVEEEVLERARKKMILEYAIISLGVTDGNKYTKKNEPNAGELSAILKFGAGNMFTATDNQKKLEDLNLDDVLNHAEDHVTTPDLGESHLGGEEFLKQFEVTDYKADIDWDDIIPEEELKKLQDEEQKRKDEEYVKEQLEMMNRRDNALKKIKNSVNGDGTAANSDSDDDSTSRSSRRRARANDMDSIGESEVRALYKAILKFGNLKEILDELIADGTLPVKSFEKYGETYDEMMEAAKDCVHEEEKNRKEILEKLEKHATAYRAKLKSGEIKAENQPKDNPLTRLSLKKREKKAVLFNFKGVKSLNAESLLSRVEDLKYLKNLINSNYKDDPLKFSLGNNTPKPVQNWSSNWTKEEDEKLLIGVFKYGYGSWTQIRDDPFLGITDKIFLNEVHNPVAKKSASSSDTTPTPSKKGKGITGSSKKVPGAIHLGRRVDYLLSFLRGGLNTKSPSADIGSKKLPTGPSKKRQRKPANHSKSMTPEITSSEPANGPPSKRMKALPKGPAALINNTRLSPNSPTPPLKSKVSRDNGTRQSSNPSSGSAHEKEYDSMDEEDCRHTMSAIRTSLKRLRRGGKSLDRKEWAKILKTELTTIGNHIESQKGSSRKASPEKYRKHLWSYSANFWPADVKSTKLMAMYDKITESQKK
# Sequence of Protein translocase subunit SecA (Escherichia coli (strain K12)) (P10408 whole entry): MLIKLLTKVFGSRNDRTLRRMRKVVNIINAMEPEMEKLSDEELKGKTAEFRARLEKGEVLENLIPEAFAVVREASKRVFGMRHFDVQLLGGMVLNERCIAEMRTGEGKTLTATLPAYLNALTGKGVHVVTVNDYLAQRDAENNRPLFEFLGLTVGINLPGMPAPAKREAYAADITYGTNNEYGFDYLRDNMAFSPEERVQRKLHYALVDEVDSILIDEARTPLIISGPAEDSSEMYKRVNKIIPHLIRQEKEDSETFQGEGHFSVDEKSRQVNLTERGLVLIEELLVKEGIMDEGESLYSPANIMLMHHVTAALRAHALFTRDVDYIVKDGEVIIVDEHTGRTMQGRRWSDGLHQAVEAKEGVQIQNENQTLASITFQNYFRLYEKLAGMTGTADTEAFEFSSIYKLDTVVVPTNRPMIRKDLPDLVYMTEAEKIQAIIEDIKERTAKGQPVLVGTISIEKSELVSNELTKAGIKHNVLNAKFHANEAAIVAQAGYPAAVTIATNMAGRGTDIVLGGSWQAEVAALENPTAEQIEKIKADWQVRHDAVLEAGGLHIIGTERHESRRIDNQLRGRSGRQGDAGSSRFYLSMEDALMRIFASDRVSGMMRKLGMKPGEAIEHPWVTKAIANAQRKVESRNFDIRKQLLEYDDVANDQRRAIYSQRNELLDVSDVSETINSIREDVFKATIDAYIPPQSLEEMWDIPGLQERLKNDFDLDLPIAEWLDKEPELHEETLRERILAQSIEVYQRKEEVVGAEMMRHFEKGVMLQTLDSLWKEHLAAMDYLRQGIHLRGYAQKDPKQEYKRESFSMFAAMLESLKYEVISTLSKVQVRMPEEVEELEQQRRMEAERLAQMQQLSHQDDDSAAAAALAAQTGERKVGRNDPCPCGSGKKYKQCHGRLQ
# Sequence of Sialic acid-binding Ig-like lectin 9 (Homo sapiens) (Q9Y336 whole entry): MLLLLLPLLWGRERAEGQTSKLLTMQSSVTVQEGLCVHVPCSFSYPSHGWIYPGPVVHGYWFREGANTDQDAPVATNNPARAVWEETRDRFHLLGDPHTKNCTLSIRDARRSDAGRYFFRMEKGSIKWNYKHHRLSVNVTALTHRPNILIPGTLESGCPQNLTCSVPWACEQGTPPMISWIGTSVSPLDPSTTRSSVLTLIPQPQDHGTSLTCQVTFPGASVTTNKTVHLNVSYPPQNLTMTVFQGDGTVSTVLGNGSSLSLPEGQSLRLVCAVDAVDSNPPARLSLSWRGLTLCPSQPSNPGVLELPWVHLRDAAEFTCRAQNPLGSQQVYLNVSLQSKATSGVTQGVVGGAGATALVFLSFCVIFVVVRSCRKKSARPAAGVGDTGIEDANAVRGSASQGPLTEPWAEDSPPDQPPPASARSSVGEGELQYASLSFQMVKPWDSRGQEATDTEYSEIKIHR
Compound,Percent Effect [1],Percent Effect [2],Percent Effect [3],Percent Effect (Trypanosoma cruzi),Percent Effect [4],Percent Effect [5],Percent Effect (Homo sapiens),Percent Effect [6],Percent Effect [7],Percent Effect [8]
CN(C)CCCn1ccnc1C1CCCN(c2cc(N)ncn2)C1 (stereo not given),-10.5%,2.7%,2.22%,-3.59%,-2.45%,4.97%,-11%,7.98%,4.88%,4.53%
CCNC(=O)[C@@H]1C[C@H](NC(=O)Cc2ccsc2)CN1Cc1ccc(C)o1,-3.95%,13.5%,10.2%,9.02%,14.3%,20.9%,20.3%,7.98%,21.9%,80.5%
O=C(NCCO)c1ccn(-c2ccc3ccccn23)n1,-3.79%,-32.5%,-8.91%,3.99%,-8.5%,19.1%,7.26%,11.1%,-2.56%,-0.759%
O=C1COC2(CCN(C(=O)c3ccco3)CC2)CN1Cc1cccnc1,-3.74%,14.3%,-1.08%,-2.25%,-0.457%,3.86%,-5.38%,7.73%,15%,-5.67%
Cc1n[nH]c(=O)c2c(NC(=O)CN3CCOC(C)C3)oc(C)c12 (stereo not given),1.61%,17.9%,-15.7%,1.78%,4.92%,16.6%,25.5%,3.35%,18.1%,-6.38%
Cc1nc(N2CCCC2)nc2c1CN(C(=O)N1CCOCC1)CC2,-4.38%,14.3%,1.78%,0.75%,3.2%,15.9%,1.81%,10.6%,15%,-9.99%
CNc1snc(C)c1C(=O)N1CCCC(n2nc(C)cc2C)C1 (stereo not given),-9.36%,13.3%,16.1%,6.02%,-3.1%,5.68%,-7.89%,4.74%,15.4%,-14.8%
Cc1cnn(CC2CCCCN2C(=O)c2cc(Cl)c[nH]2)c1 (stereo not given),-3.19%,20.8%,10.9%,6.53%,-5.53%,6.67%,15.7%,5.88%,23.5%,-9.18%
N#Cc1cccc(S(=O)(=O)NC(=O)COc2ccc3c(c2)CCC3)c1,-4.11%,12.8%,-9.11%,6.48%,-0.82%,17%,0.752%,0.478%,20.5%,-4.5%
CCNC(=O)[C@@H]1C[C@@H](NC(=O)Cc2ccncc2)CN1Cc1ccsc1,-12.1%,2.7%,3.71%,-4.56%,-0.35%,11.6%,-2.37%,4.79%,2.44%,5.29%
CN(C)CC1CN(Cc2coc(-c3ccccc3Cl)n2)CCO1 (stereo not given),-1.66%,13.3%,-4.39%,-2.41%,2.66%,10.6%,3.83%,0.526%,5.13%,-10.4%
CNc1cncc(C2CCCN2Cc2c[nH]cn2)n1 (stereo not given),-0.293%,9.33%,-0.612%,-4.14%,2.21%,7.88%,5.77%,5.29%,15%,-25.9%
O=C(C1CCOC1)N1CCc2ncc(CNc3ccccn3)n2CC1 (stereo not given),-0.228%,1.3%,8.26%,-0.682%,-1.62%,6.8%,4.98%,3.68%,5.13%,-14.8%
c1cnc(OCc2nnc3n2CCN(CC2CC2)C3)nc1,-6.05%,1.3%,5.56%,2.04%,-5.67%,2.91%,-10.7%,3.68%,7.69%,2.01%
Cc1cc(C(=O)NCC(C)N2CCc3ccccc32)no1 (stereo not given),0.558%,2.6%,10.1%,2.8%,-4.3%,0.175%,23.3%,7.84%,11.8%,-1.74%
CNc1nc(C2CCCN2C(C)=O)nc2c1CCN(CC1CC1)C2 (stereo not given),-3.68%,9.33%,5.24%,-0.197%,0.885%,12.2%,6.58%,3.17%,10%,-22.7%
CC(Cn1cccn1)NC(=O)NCc1ccccn1 (stereo not given),-2.65%,8%,-5.88%,-5.22%,1.33%,7.04%,13.9%,1.58%,10.3%,-11%
c1ccc(OC2CCCC2)c(CNC2CCc3ncnn3C2)c1 (stereo not given),-3.8%,10.3%,-13.9%,5.35%,2.87%,20.7%,3.46%,6.22%,18.1%,-3.21%
CN(CC1CCCCC1)C(=O)c1ccc(-n2ncc(C#N)c2N)cc1,-0.675%,2.6%,-3.53%,-9.33%,-9.22%,7.37%,48.7%,4.9%,16.5%,-3.77%
CN(C)c1ccc(NC(=O)NCc2ccccn2)cn1,-1.7%,20.8%,-3.66%,-3.92%,-0.205%,11.9%,-8.9%,5.88%,18.8%,-9.39%
O=C(NCC1CCSCC1)N(CCCO)C1CCc2ccccc21 (stereo not given),-1.28%,8%,-4.32%,-4.02%,-3.1%,9.92%,11%,-0.526%,0%,-14.3%
CCc1ccc(CN2CCC3(CC2)NC(=O)CC3c2ccncc2)o1 (stereo not given),-9.93%,6.49%,-0.747%,-3.21%,-5.26%,9.27%,-2.1%,0.526%,7.69%,-2.68%
